Screening data: PubChem, several laboratories
In the library only some 0.98% were active in any assay of this set; here they are far more common.
Keap1 Nrf2 FP – inhibitors of human Keap1-Nrf2 protein-protein interaction. hit rate 0.15% among 340,000. inhibition, % at 9.4 µM. Keap1 Kelch-Nrf2 peptide fluorescence polarization, 1536-well; in the data active = inhibition above about 12%;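 also: human Keap1 Kelch domain with fluorescein labeled Nrf2 9mer peptide probe; 0% = neutral control wells and 100% = peptide positive control; higher means more block of Keap1 binding to Nrf2 peptide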
cardiac RTF act – cardiac RTF calcium sensitization | IANBD-labeled TnC RTF fluorescence at EC20 calcium; 0% EC20 calcium, 100% full calcium | activation, % at 7.2 µM | hit rate 0.24% among 340,000 | AID 493008;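 active = activation above the mean over all tested compounds plus 3 SD, cut at about 30% in these data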;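 also: rise in fluorescence read as greater calcium sensitivity of cardiac thin filaments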
LANA DNA inh – blocks KSHV LANA C-terminal domain binding to DNA; hit rate 0.078% among 340,000; inhibition, % at 9 µM; AID 504423; MBP-C-LANA/FAM-LBS DNA binding, fluorescence polarization;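 active = highest replicate inhibition at or above 60% at 9 µM, even if other replicates fall short; inactive = all replicates below 60% inhibition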;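 also: 0% = neutral control wells and 100% = 4 µM acridine orange control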
RTF Ca sens inh – cardiac RTF calcium desensitization; P19429+P45379; IANBD-labeled cardiac RTF, Ca2+ fluorescence; inhibition, % at 7.15 µM; hit rate 0.12% among 340,000;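 active = inhibition above the mean inhibition of all tested compounds plus 3 SD, cut at about 17% in these data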;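 also: assay run at fixed EC70 calcium of 1.6 mM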
LANA-H2B inh – blocks KSHV LANA binding to histone H2A/H2B; cell-free LANA-H2A/H2B peptide, fluorescence polarization; inhibition, % (test concentration not listed); Q9QR71; hit rate 0.6% among 320,000; in the data active = inhibition mostly above about 10%, no sharp cut-off; inactive = mostly below about 6.7%
RTF Ca inh conf – cardiac RTF calcium sensitivity inhibition, confirmation; shares compounds with RTF Ca sens inh; reconstituted cardiac thin filaments, calcium sensitivity fluorescence; inhibition, % at 7.15 µM; hit rate 8% among 360; AID 504635; in the data active = inhibition above about 18%
The depositor's hits bear a star; / = no result shown; ! = repeats disagree.

SMILES	Keap1 Nrf2 FP	cardiac RTF act	LANA DNA inh	RTF Ca sens inh	LANA-H2B inh	RTF Ca inh conf
O=C(CCCCCN1C(=O)c2ccccc2C1=O)Nc1ccccc1	-3.2	1.2	0.1	18.5*	1.3	-5.2
COc1cc(CNC2CCCC2)cc(OC)c1	1.2	-2.1	-1.3	17.7*	3.4	-1.9
S=c1[nH]nc(-c2ccco2)n1/N=C/C=C/c1ccco1	-5.4	-12.0	8.5	17.7*	-9.3	-9.1
O=C(O)c1[nH]c2ccccc2c1C(c1cc(Cl)cc([N+](=O)[O-])c1O)c1c(C(=O)O)[nH]c2ccccc12	-1.1	-23.0	9.9	21.6*	3.6	7.4
COc1ccccc1/C=c1\sc2nc(-c3ccco3)nn2c1=O	5.0	-3.8	7.9	-1.0	3.5	/
CC1(C)CC2(CCO1)OC(=O)CC2C(=O)Nc1c(Cl)cccc1Cl (stereo not given)	-4.4	6.7	1.0	-6.6	-2.2	/
O=C(Cn1nnc2ccccc2c1=O)Nc1ccc(S(=O)(=O)N2CCOCC2)cc1	2.7	1.2	3.0	17.2*	1.0	-1.4
CC(=O)NCc1ccc(S(=O)(=O)N2CCCN(C)CC2)cc1	-5.7	6.6	-2.9	-3.1	4.7	/
CCOC(=O)CSc1nc(=O)n2cccc(C)c2n1	1.2	/	-2.6	/	-2.5	/
CCSc1cc(N2CCCC2)nc(-c2cccc(C)c2)n1	2.3	3.3	-2.2	18.2*	-9.0	-0.4
NCCNC(=O)Cc1ccc(NC(=O)Cc2ccc(Nc3ncnc4c3ncn4[C@@H]3O[C@H](CO)[C@@H](O)[C@H]3O)cc2)cc1	-0.2	-3.9	-2.0	23.4*	-0.7	-3.0
c1ccc(Cc2nnc(-c3ccccc3)o2)cc1	4.5	-1.6	-2.8	17.0*	1.2	-1.0
Cc1cc(-c2nc3cc(F)ccc3s2)ccc1N	-0.3	-7.3	-0.8	3.4	/	/
CN(CCNC(=O)C1CCC(=O)N(Cc2ccc(Cl)cc2)C1)CCc1ccccc1 (stereo not given)	4.4	0.4	-0.8	-7.3	-1.6	/
CCOC(=O)C1=C(N)OC2=C(C(=O)CC(C)(C)C2)C1c1cccs1 (stereo not given)	-9.7	-2.2	0.9	-7.8	-0.8	/
O=C(O)Cc1c[nH]c2ccc(O)cc12	-3.1	3.5	-0.4	17.5*	4.1	1.2
CNC(=O)c1ccc(CN(C)CC(=O)Nc2ccccc2C(=O)NC2CC2)cc1	-2.7	-0.5	-3.4	-6.9	-3.5	/
CCC(=O)OC1(C)C(=O)C2=COC(c3ccc(OC)cc3)=CC2=C(Br)C1=O (stereo not given)	-1.0	-12.8	7.3	17.2*	7.1	-2.2
Cc1ccc(CCNS(=O)(=O)c2ccc3c(c2)C(C)(C)C(=O)N3C)cc1	-0.3	8.6	1.3	-4.8	12.0	/
CCOC(=O)c1ccc(NC(=O)COc2ccccc2CNC2CCCC2)cc1	6.3	4.9	1.0	-2.8	-4.7	/
Cc1cccc(NC(=O)CCSc2ccccn2)c1	-3.3	-0.8	1.2	18.0*	-1.1	0.0
Cc1ccc(NS(=O)(=O)c2ccc(Cl)c(C(=O)O)c2)cc1S(=O)(=O)N1CCOCC1	-2.0	1.8	-1.1	19.2*	3.5	-3.1
N/C(=N\OC(=O)N1CCOCC1)c1ccc(Br)cc1	1.9	-4.2	0.5	6.4	1.6	/
O=C(CN1C(=O)/C(=C\c2ccco2)SC1=S)Nc1ccc(O)cc1C(=O)O	-5.0	-8.8	63.7*	17.7*	9.2	-2.8
Cc1ccc(CS(=O)Cc2ccc(C(=O)NCc3ccc(OC(C)C)cc3)o2)cc1 (stereo not given)	-2.9	3.4	1.6	27.2*	5.9	-1.2
SMILES	Keap1 Nrf2 FP	cardiac RTF act	LANA DNA inh	RTF Ca sens inh	LANA-H2B inh	RTF Ca inh conf
COc1ccc(-c2nc(NC(=O)c3n[nH]c(=O)c4ccccc34)sc2C)cc1	-5.5	1.5	2.5	-3.6	0.6	/
Cc1ccc(C(=O)N2N=C(c3cccc(NS(C)(=O)=O)c3)CC2c2cccs2)cc1 (stereo not given)	-5.2	-6.8	1.6	-1.7	-1.3	/
O=C(c1ccc(Cl)cc1)c1cnc2ccccn12	-0.8	2.7	0.9	17.9*	0.9	-1.3
Cc1cccc(NC(=O)c2cnn(C)c2)c1C	1.0	4.8	0.0	17.3*	5.3	-1.7
Cc1cccn2c(=O)c(/C=C(\C#N)C(N)=O)c(N3CCN(c4cccc(Cl)c4)CC3)nc12	-9.7	-3.6	4.7	-2.8	1.6	/
CCOC(=O)c1c(N)sc2c(OC)c(Br)ccc12	-1.7	-7.8	1.1	20.8*	1.6	-5.8
N#Cc1nc(COc2ccc(F)cc2)oc1N1CCCCC1	2.6	-1.0	-0.7	24.2*	1.8	-2.2
COC(=O)c1ccc2nc(NC(=O)COC(=O)CSc3nc(C)cc(C)n3)sc2c1	0.7	4.6	0.7	10.2	1.6	/
